Reference: PubChem BioAssay (NCATS)
Results filed as inconclusive are left out. The source made the active and inactive calls. Unless noted, the call rests on the fitted dose curve.

Experiments:
[1] = qHTS for Inhibitors of the Functional Ribonucleoprotein Complex (vRNP) of Lassa (LASV) Arenavirus: LASV Primary Screen - GLuc reporter signal (AID 1347082; calls by dose curve; tested in HEK293 reporter line; further: nearly all actives have a fitted effect of over 60% in size)
[2] = qHTS for Inhibitors of the Functional Ribonucleoprotein Complex (vRNP) of Lassa (LASV) Arenavirus: Viability assay - alamar blue signal for LASV Primary Screen (AID 1347083; calls by dose curve; tested in HEK293 reporter line; further: nearly all actives have a fitted effect of over 80% in size)
[3] = qHTS for Inhibitors of the Functional Ribonucleoprotein Complex (vRNP) of Lymphocytic Choriomeningitis Arenaviruses (LCMV): Viability assay - alamar blue signal for LCMV Primary Screen (AID 1347085; calls by dose curve; tested in HEK293 reporter line; further: nearly all actives have a fitted effect of over 80% in size)
[4] = biological target: Nucleoprotein (Lymphocytic choriomeningitis virus (strain Armstrong)) (UniProt P09992); test: qHTS for Inhibitors of the Functional Ribonucleoprotein Complex (vRNP) of Lymphocytic Choriomeningitis Arenaviruses (LCMV): LCMV Primary Screen - GLuc reporter signal (AID 1347086); further: nearly all actives have a fitted effect of over 70% in size
Sequence of Nucleoprotein (Lymphocytic choriomeningitis virus (strain Armstrong)) (P09992 whole entry, looked up): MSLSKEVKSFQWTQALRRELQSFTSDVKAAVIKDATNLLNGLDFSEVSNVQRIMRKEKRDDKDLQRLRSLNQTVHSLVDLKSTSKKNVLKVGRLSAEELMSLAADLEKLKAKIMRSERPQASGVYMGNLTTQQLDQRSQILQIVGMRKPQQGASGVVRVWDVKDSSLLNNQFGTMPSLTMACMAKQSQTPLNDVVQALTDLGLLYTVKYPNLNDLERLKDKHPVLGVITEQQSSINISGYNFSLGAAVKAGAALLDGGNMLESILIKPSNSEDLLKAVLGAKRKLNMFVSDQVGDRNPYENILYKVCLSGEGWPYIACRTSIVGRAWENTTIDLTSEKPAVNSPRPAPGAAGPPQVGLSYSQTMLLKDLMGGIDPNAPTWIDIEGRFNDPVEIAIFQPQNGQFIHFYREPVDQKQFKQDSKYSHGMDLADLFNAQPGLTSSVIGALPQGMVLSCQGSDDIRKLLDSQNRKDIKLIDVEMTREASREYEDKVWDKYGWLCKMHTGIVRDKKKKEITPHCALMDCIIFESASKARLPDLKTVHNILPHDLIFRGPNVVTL

Measured: Potency
Further: series mostly up to about 57 µM.

O=C(O)[C@H](O)[C@@H](O)C(=O)O
inactive: [1] | [2] | [3] | [4]

CC(C)(O)CC[C@@H](O)[C@](C)(O)C1CC[C@@]2(O)C3=CC(=O)[C@]4(O)C[C@@H](O)[C@@H](O)C[C@]4(C)C3CC[C@]12C (stereo partly specified)
inactive: [1] | [2] | [3] | [4]

OC/C=C/c1ccccc1
inactive: [1] | [2] | [3] | [4]

C[N+]1([O-])[C@@H]2Cc3cc4c(cc3[C@@H]1Cc1cc3c(cc12)OCO3)OCO4 (stereo partly specified)
inactive: [1] | [2] | [3] | [4]

C/C(=C\CNc1ncnc2c1ncn2[C@@H]1O[C@H](CO)[C@@H](O)[C@H]1O)CO
inactive: [1] | [2] | [3] | [4]

CC(=O)c1c(O)cccc1O
inactive: [1] | [2] | [3] | [4]

COc1ccc2c(Oc3ccc(NC(=O)c4c(C)n(CC(C)(C)O)n(-c5ccccc5)c4=O)cc3F)ccnc2c1
inactive: [1] | [2] | [3] | [4]

CCc1ccc(O)c(OC)c1
inactive: [1] | [2] | [3] | [4]

CCC(=O)O[C@]1(C(=O)CO)CC[C@H]2[C@@H]3CCC4=CC(=O)CC[C@]4(C)[C@@H]3CC[C@@]21C
inactive: [1] | [2] | [3] | [4]

CNCC(=O)O
inactive: [1] | [2] | [3] | [4]

CN1C(=O)[C@@H]2C[C@@]3([C@@]45C[C@H]6C(=O)N(C)[C@@H](Cc7ccccc7)C(=O)N6[C@@H]4Nc4ccccc45)c4ccccc4N[C@H]3N2C(=O)[C@@H]1Cc1ccccc1
inactive: [1] | [2] | [3] | [4]

O=C(O)CCc1ccccc1
inactive: [1] | [2] | [3] | [4]

COc1cc2nccc(Oc3ccc(NC(=O)Nc4ccc(F)cc4F)c(F)c3)c2cc1OC
inactive: [1] | [2] | [3] | [4]

CC(C)=CCCC1(C)C=Cc2c(c(C)cc3c2[nH]c2cc(O)ccc23)O1 (stereo unspecified)
inactive: [1] | [2] | [3] | [4]

Cc1cc(O)c2c(c1)C(O)(C1OC(CO)C(O)C(O)C1O)c1cccc(O)c1C2=O (stereo unspecified)
inactive: [1] | [2] | [3] | [4]

C=C1CC23C[C@H]4[C@@H]5[C@@]6(C)C[C@H](OC(=O)c7ccccc7)[C@@H](OC(C)=O)[C@]57[C@@H]2[C@@H](OC(C)=O)[C@H]1[C@@H](O)[C@H]3[C@H]7N4C6
inactive: [1] | [2] | [3] | [4]

COc1ccc(C2OCC3(O)C(c4ccc(OC)c(OC)c4)OCC23)cc1OC (stereo unspecified)
inactive: [1] | [2] | [3] | [4]

CC/C=C\CCOC(=O)C(C)C
inactive: [1] | [2] | [3] | [4]

CC(=O)OC[C@]12CCC(C)=C[C@H]1O[C@@H]1[C@H](O)[C@@H](OC(C)=O)[C@@]2(C)[C@]12CO2
inactive: [1] | [2] | [3] | [4]

COc1c(Br)cc(Br)cc1C(=O)O
inactive: [1] | [2] | [3] | [4]

OC[C@H]1O[C@@H](O[C@@H]2OC=C[C@H]3[C@H](O)[C@@H]4O[C@]4(CO)[C@@H]23)[C@H](O)[C@@H](O)[C@@H]1O
inactive: [1] | [2] | [3] | [4]

Cn1c(=O)c(-c2ccccc2)c(O)c2ccccc21
inactive: [1] | [2] | [3] | [4]

CCN1CCC(n2cc(CNc3cc(Cl)c4ncc(C#N)c(Nc5ccc(F)c(Cl)c5)c4c3)nn2)CC1
inactive: [1] | [2] | [3] | [4]

COc1cc2c(cc1OC)[C@H]1C(=O)c3ccc4c(c3O[C@H]1CO2)C[C@@H](C(C)(C)O)O4
inactive: [1] | [2] | [3] | [4]

CC1(C)Oc2ccc3ccc(=O)oc3c2[C@@H](O)[C@H]1O
inactive: [1] | [2] | [3] | [4]

CC1(C)C[C@H]2C3=CCC4[C@@]5(C)CC[C@H](O)C(C)(C)C5CC[C@@]4(C)[C@]3(C)[C@@H](O)[C@@H](O)[C@@]2(CO)[C@@H](O)[C@@H]1O (stereo partly specified)
inactive: [1] | [2] | [3] | [4]

COc1c2ccoc2nc2c(OC)c(OCC(OC(C)=O)C(C)(C)O)ccc12 (stereo unspecified)
inactive: [1] | [2] | [3] | [4]

CC1(C)C2CC[C@]3(C)C(CC=C4[C@@H]5C[C@@](C)(CO)[C@@H](O)C[C@]56C[C@@H](OC6=O)[C@]43C)[C@@]2(C)CC[C@@H]1O (stereo partly specified)
inactive: [1] | [2] | [3] | [4]

C[C@H](Cn1cnc2c(N)ncnc21)OCP(=O)(O)O
inactive: [1] | [2] | [3] | [4]
